Data on 40 molecules can be found in PubChem BioAssay (Tox21).

Records with an inconclusive call do not appear. A call without a number means that no potency is given here. Activity calls are given as the source filed them. The call rests on the fitted dose curve; in most records, active means well fitted cell-killing curve with a large enough effect in the repeat runs; inconclusive means weak or mixed curves; inactive means flat fitted curve, though single readings scatter.
Potency means the concentration at half of the fitted maximal effect.

This assay can be described thus: qHTS assay to identify small molecule antagonists of the estrogen related receptor (ERR) signaling pathway from Tox21 library - cell viability counter screen (AID 1224834). Further: nearly all actives have a fitted effect of over 30% in size. As to conditions: ERR reporter cells viability, CellTiter-Fluor, 17.5 h; series mostly up to 92.4 µM. The text has this:
National Center for Advancing Translational Sciences [NCATS]
NIH Chemical Genomics Center [NCGC]
U.S. Environmental Protection Agency [EPA]
National Institutes of Environmental Health Sciences [NIEHS]
National Toxicology Program [NTP]
U.S. Food and Drug Administration [FDA]
Estrogen related receptors (ERRs), the first orphan nuclear receptors discovered, play an important role in the control of cellular energy metabolism. ERRs are required for high-energy production in response to the environmental challenges. ERR-alpha was also identified as an adverse marker for breast cancer progression; ERR-alpha-positive tumors have a poor prognosis. To screen and to identify environmental compounds that perturb the ERR signaling pathways could provide valuable information for potential therapeutic or preventive measures in the treatment of metabolic disease. To differentiate true ERR antagonists or agonist from cytotoxic substances, the assay is multiplexed with cell viability assay.
Tox21 Assay Protocol Summary:
The ERR cells were dispensed at 2,000 cells/5 ul/well in 1536-well white plates using a Multidrop dispenser. After the assay plates were incubated at a 37 C/5% CO2 incubator for 6 hours, 23 nL of compounds dissolved in DMSO, positive and negative controls or DMSO only was transferred to the assay plate by a pin tool. The plates were incubated at 37 C for 17.5 hours. 1 ul/well of CellTiter-Fluor reagent was added into the assay plates using a Flying Reagent Dispenser. After 30-minute incubation at 37 C/5% CO2, the fluorescence intensity in the plates was measured using a ViewLux plate reader.
For orientation: qHTS replaces the single test concentration by a dilution series.
Regarding `N#CCCNCCC#N`, the Potency entry is “inactive”.
As for `Cn1sccc1=O`, the entry is “inactive”; as for `NCc1ccccc1`, “inactive”; as for `COc1ccc(C(C)=O)cc1`, “inactive”.
Regarding `CC(C)c1ccccc1C(C)C`, the Potency entry was “inactive”.
In the case of `O=C1CCCCCO1`, the Potency result is “inactive”.
As for `C[Si](C)O[Si](C)(C)O[Si](C)(C)O[Si](C)C`, the entry is “inactive”; as for `CCCCCc1ccc(N)cc1`, “inactive”; as for `CCCCCCCCN(C)C`, “inactive”.
As for `CCCCOc1ccc(CC(=O)NO)cc1`, the figure is 18.8 µM (active).
In the case of `Oc1ccc(O)c2c(O)cccc12`, the Potency entry is “inactive”.
For `CCCCc1cc2ccccc2c(OCCN(C)C)n1`, the Potency entry is “inactive”.
As for `COC(=O)C(C)=O`, the entry is “inactive”.
For the molecule `NCCCOCCOCCOCCCN`, the Potency result is “inactive”.
With `Cl/C(=C\n1cncn1)c1ccc(Cl)cc1Cl` the entry was “inactive”; with `CCCCCCCC/C=C\CCCCCCCC(N)=O`, “inactive”; with `CN1CCN(C2=Nc3ccccc3Sc3ccc(Cl)cc32)CC1`, “inactive”.
On to `Cn1c(NCCN(CCO)CCCc2ccc([N+](=O)[O-])cc2)cc(=O)n(C)c1=O`, for which the Potency entry was “inactive”.
With `C=CCCCCCC` the entry was “inactive”; with `C=CC[N+]1([C@H]2C[C@H]3[C@@H]4CC[C@H]5C[C@H](OC(C)=O)[C@@H](N6CCCCC6)C[C@]5(C)[C@H]4CC[C@]3(C)[C@H]2OC(=O)CC)CCCCC1`, “inactive”; with `CC1(C)[C@H]2CC[C@]1(C)[C@H](O)C2`, “inactive”.
As to `CCCc1ccccc1`, the Potency result is “inactive”.
With `CC(C)NCC(O)c1cc(O)cc(O)c1` (stereo not given) the entry was “inactive”; with `CCCCCCCCCCCCCCC1CO1` (stereo not given), “inactive”.
For `CC(C)CCCC(C)CCO` (stereo not given), the Potency entry is “inactive”.
Turning to `C=C(C)C(=O)OCCN(C)C`, the Potency result is “inactive”.
Turning to `CN1CCC(OC(c2ccccc2)c2ccccc2)CC1`, the Potency entry was “inactive”.
As for `CNCC[C@@H](Oc1ccccc1C)c1ccccc1`, the entry is “inactive”.
Consider `Cc1cccc(OCCOc2cccc(C)c2)c1`, for which the Potency result was “inactive”.
Take `CC(O)C1CCCCC1` (stereo not given): the Potency result was “inactive”.
For the molecule `CC/C(=C\C(=N/O)C(N)=O)C(C)[N+](=O)[O-]` (stereo not given), the Potency entry was “inactive”.
As for `COc1cc(C(C)(C)C)c(O)c(C(C)(C)C)c1`, the entry is “inactive”; as for `CC(=O)O[C@@H]1C(=O)O[C@@H]2[C@H]1OC(=O)[C@@H]2OC(C)=O`, “inactive”.
With `O=C(O)Cn1c(C(=O)Nc2nc(-c3ccccc3Cl)cs2)cc2ccccc21`, the Potency result was “inactive”.
With `Cc1cc(NC(=O)C(=O)O)cc(C)c1Oc1ccc(O)c2c1CCC2` the entry was “inactive”; with `N[C@H]1C(O)O[C@H](CO)[C@H](O)[C@@H]1O` (stereo not given in full), “inactive”.
With `C=C(C)C(=O)OCCOc1ccccc1` the entry was “inactive”.
Take `CC1=CCC(C(C)C)C=C1` (stereo not given): the Potency result is “inactive”.
As for `Cc1nc2ccccc2n1Cc1ccc(Cl)cc1`, the entry is “inactive”; as for `NC(N)=NN=C(/C=C/c1ccc([N+](=O)[O-])o1)/C=C/c1ccc([N+](=O)[O-])o1`, 2.98 µM (active).
